The nature of test [1]: NCI Yeast Anticancer Drug Screen. Data for the rad50 strain (AID 155).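 Also: 0% = growth of vehicle-only cultures of the same strain.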 The conditions noted are these: S. cerevisiae rad50 strain growth inhibition; at 50.0 µM; active compounds read high. Put shortly: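 Vehicle-treated cultures provide the reference for the growth inhibition reported for compound-exposed, repair-deficient yeast.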
A short description of test [2]: NCI Yeast Anticancer Drug Screen. Data for the mec2-1 strain (AID 157). The conditions noted are these: S. cerevisiae mec2-1 strain, at 50.0 µM, active compounds read high. The essentials:
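Yeast mec2-1 mutant treated with compound. Readout: growth inhibition vs vehicle controls.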

A short description of test [3]: NCI Yeast Anticancer Drug Screen. Data for the sgs1 mgt1 strain (AID 161).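 Also: 0% = growth of cultures given vehicle only.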 The conditions noted are these: S. cerevisiae sgs1 mgt1 strain, at 50.0 µM, active compounds read high. Put shortly:
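Inhibition of yeast growth, normalised to vehicle-treated controls, is reported for a strain bearing genetic alterations in DNA damage repair.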

Test [4] is described as follows: NCI Yeast Anticancer Drug Screen. Data for the cln2 rad14 strain (AID 165).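 Also: 0% = growth equal to vehicle treated cultures.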 The conditions noted are these: S. cerevisiae cln2 rad14 strain, at 50.0 µM, active compounds read high. The essentials: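 cln2 rad14 yeast strain; compound exposure; growth inhibition read vs vehicle controls.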
Test [5] is described as follows: NCI Yeast Anticancer Drug Screen. Data for the bub3 strain (AID 167). The conditions noted are these: S. cerevisiae bub3 mutant strain, at 50.0 µM, active compounds read high. The essentials:
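Mutant yeast screening strain plus compound; vehicle-treated cultures serve as the 0% inhibition reference.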

Test [6] in a line: NCI Yeast Anticancer Drug Screen. Data for the mlh1 rad18 strain (AID 175). The conditions noted are these: S. cerevisiae mlh1 rad18 strain growth inhibition; at 50.0 µM; active compounds read high. The essentials:
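Yeast w/ defined DNA-repair lesions; compound exposure; growth vs vehicle controls → % inhibition.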

We go through 19 molecules from PubChem BioAssay (NCI).

The structures appear in SMILES notation. About 79,000 compounds went through this panel and 15% of them were active in at least one assay; those are over-represented in the sample as a whole. A number with no mark means an inactive call. Calls of active or inactive are those of the source. Rule as the data show it: active = growth inhibition above about 70%; inactive = the rest.

Consider `O=C(CCC(=O)Nc1ccc(Cl)c(Cl)c1)Nc1ccc(Cl)c(Cl)c1`, for which the growth inhibition was 50.9% in test [1]; 46.5% in test [2]; 49% in test [3]; 39.1% in test [4]; 78.2% (active) in test [5]; 63% in test [6].

On to `CCN(CC)P(=O)(c1ccc2c(c1)OCCOCCOCCOCCO2)N(CC)CC`, for which the growth inhibition was 28.9% in test [1]; 22.9% in test [2]; 21.7% in test [3]; 23.3% in test [4]; 33.6% in test [5]; 37% in test [6].

Take `O=C(O)c1cccc(SS(=O)(=O)c2cccc(C(=O)O)c2)c1`: the growth inhibition in test [1] was -18.4%; in test [2], -13.4%; in test [3], -10.1%; in test [4] it was 9.45%; in test [5], 7.5%; in test [6] it was -7.45%.

Consider `CCCC(=O)Nc1cccc(C(F)(F)F)c1`, for which the growth inhibition in test [1] was 7.65%; in test [2], 19.6%; in test [3], -11.4%; in test [4], 22.5%; in test [5] it was 26.9%; in test [6], 28.6%.

Turning to `CCOc1c(F)ccc(F)c1-c1c(F)ccc(F)c1OCC`, the growth inhibition in test [1] was -7.5%; in test [2], -0.3%; in test [3], 5.65%; in test [4], 2.4%; in test [5] it was 3.3%; in test [6] it was -5.2%.

As to `O=C(NC(=S)Nc1ccc2ccccc2c1)c1ccc(Cl)cc1Cl`, the growth inhibition in test [1] is -1.45%; in test [2], 1.2%; in test [3], 28.2%; in test [4], -10.6%; in test [5], 23.4%; in test [6] it was -41.1%.

Turning to `COC1=NO[C@@H]2C=CO[C@H]12`, the growth inhibition in test [1] is -8.2%; in test [2], -13.2%; in test [3], -5.05%; in test [4], -18.4%; in test [5], 8.35%; in test [6], 9.95%.

Take `N#C/C(=C/c1ccc(Cl)cc1)C(=O)O`: the growth inhibition in test [1] was 6.35%; in test [2], -2.35%; in test [3], -13.3%; in test [4], 6.35%; in test [5] it was -0.15%; in test [6] it was 21.1%.

Turning to `Cc1cc(=O)n2c(n1)sc1ccc3ccccc3c12`, the growth inhibition was 12% in test [1]; -11.8% in test [2]; 3.1% in test [3]; 12.8% in test [4]; -12.8% in test [5]; 33.9% in test [6].

With `CC1(C)CC(C)(C)[P+]1(C)c1ccccc1`, the growth inhibition in test [1] is -0.35%; in test [2], 16.4%; in test [3], 12.8%; in test [4] it was -3.45%; in test [5], 15.6%; in test [6], 10.1%.

With `COc1ccc(CCNC(=S)NN)cc1OC`, the growth inhibition is -15.7% in test [1]; -23.6% in test [2]; -7.35% in test [3]; -23.5% in test [4]; -17% in test [5]; -28.7% in test [6].

As for `C1=NC(c2ccccc2)=CN(C2CCCCC2)C1(c1ccccc1)C1CCCCC1` (centres undefined), the growth inhibition in test [1] was 97.1% (active); in test [2], 96.5% (active); in test [3] it was 97.2% (active); in test [4], 94.6% (active); in test [5], 95.7% (active); in test [6], 96.5% (active).

In the case of `Cc1nc2cc(Cl)ccc2s1`, the growth inhibition is 30.5% in test [1]; 2.8% in test [2]; 22.1% in test [3]; 18.4% in test [4]; 30.3% in test [5]; 26.2% in test [6].

For the molecule `c1ccc(C2(c3ccccc3)CC([P+](c3ccccc3)(c3ccccc3)c3ccccc3)N=N2)cc1` (centres undefined), the growth inhibition is 99.3% (active) in test [1]; 99.6% (active) in test [2]; 99.7% (active) in test [3]; 99.4% (active) in test [4]; 97.5% (active) in test [5]; 99.5% (active) in test [6].

`COc1ccc2c(c1)C1(C)CCCC(C)C1=CC2=O` (centres undefined): the growth inhibition in test [1] is 84% (active); in test [2], 78.3% (active); in test [3], 82.8% (active); in test [4], 28.1%; in test [5] it was 87.8% (active); in test [6], 85% (active).

`COC(=O)[C@]1(C)CCC[C@]2(C)c3ccc(C(C)=O)cc3C(=O)C[C@@H]12`: the growth inhibition was -1.5% in test [1]; -10.8% in test [2]; 9.5% in test [3]; -31.6% in test [4]; -8.5% in test [5]; -15.1% in test [6].

As for `Cc1ccc(NC(=O)c2cc3ccccc3c(N=Nc3ccccc3O)c2O)c(C)c1`, the growth inhibition is -11.9% in test [1]; 5.4% in test [2]; 9% in test [3]; 9.85% in test [4]; 12.6% in test [5]; 10.7% in test [6].

Take `O=NC1CCCCC1Cl` (centres undefined): the growth inhibition is 3% in test [1]; -4.15% in test [2]; 4.6% in test [3]; -4.45% in test [4]; 7.05% in test [5]; 2.55% in test [6].

As to `N#CCC1(O)c2ccccc2-c2ccccc21`, the growth inhibition in test [1] is -11.9%; in test [2] it was 7.45%; in test [3], 8%; in test [4] it was -6.25%; in test [5], 1.4%; in test [6], 9.9%.
